Screens from PubChem.
Only some compounds are listed: those with a hit (about 10% of all), similar ones and a draw of the others.
HP1b binding inh: HP1-beta chromodomain-methylated histone interaction inhibition; P83916; AlphaScreen HP1-beta / biotin-H3K9me3 peptide binding; Potency, µM (titrated, usually from 114 µM), for inactives: at the highest dose activity change, negative = inhibition, most hits filed as inhibitors; 390,000 compounds, 0.56% hits; note: potency is the fitted concentration of half-maximal effect; nearly all actives have a fitted effect of over 70% in size
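Compound inhibition of the preformed complex between 50 nM HP1-beta and 50 nM biotinylated H3K9me3 peptide was read by AlphaScreen. Buffer was PBS pH 7.4 with 0.01% Tween-20. Incubations ran 30 min at room temperature, with 10 ug/mL donor/acceptor beads.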
CtBP-E1A inh: CtBP/E1A binding inhibition; AlphaScreen GST-E1A/His-CtBP binding, 1536-well; stronger effect = lower value; activity change, % (concentration not given with the values); 340,000 compounds, 0.49% hits; AID 651724; in the data active = activity change below about -65%; inconclusive = mostly about -30% to -63%; note: % is set by controls: 0 for no effect and ±100 for the full control effect
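Homogeneous bead-based format: GST-tagged E1A captured on glutathione donor beads, His-tagged CtBP on nickel acceptor beads; compounds precede bead addition by 2 h at 37 °C.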
JMJD2A Tudor inh: inhibitors of human JMJD2A Tudor domain. O75164. AlphaScreen JMJD2A-Tudor / H3K4me3 peptide binding. Potency, µM (series often up to 114 µM), for inactives: at the highest dose activity change, negative = inhibition, actives largely listed as inhibitors. 390,000 compounds, 4.4% hits. AID 504339; note: potency is the fitted concentration of half-maximal effect; % is set by controls: 0 for no effect and ±100 for the full control effect; nearly all actives have a fitted effect of over 50% in size
Target sequence (O75164 whole entry, looked up, the tested form may be a part): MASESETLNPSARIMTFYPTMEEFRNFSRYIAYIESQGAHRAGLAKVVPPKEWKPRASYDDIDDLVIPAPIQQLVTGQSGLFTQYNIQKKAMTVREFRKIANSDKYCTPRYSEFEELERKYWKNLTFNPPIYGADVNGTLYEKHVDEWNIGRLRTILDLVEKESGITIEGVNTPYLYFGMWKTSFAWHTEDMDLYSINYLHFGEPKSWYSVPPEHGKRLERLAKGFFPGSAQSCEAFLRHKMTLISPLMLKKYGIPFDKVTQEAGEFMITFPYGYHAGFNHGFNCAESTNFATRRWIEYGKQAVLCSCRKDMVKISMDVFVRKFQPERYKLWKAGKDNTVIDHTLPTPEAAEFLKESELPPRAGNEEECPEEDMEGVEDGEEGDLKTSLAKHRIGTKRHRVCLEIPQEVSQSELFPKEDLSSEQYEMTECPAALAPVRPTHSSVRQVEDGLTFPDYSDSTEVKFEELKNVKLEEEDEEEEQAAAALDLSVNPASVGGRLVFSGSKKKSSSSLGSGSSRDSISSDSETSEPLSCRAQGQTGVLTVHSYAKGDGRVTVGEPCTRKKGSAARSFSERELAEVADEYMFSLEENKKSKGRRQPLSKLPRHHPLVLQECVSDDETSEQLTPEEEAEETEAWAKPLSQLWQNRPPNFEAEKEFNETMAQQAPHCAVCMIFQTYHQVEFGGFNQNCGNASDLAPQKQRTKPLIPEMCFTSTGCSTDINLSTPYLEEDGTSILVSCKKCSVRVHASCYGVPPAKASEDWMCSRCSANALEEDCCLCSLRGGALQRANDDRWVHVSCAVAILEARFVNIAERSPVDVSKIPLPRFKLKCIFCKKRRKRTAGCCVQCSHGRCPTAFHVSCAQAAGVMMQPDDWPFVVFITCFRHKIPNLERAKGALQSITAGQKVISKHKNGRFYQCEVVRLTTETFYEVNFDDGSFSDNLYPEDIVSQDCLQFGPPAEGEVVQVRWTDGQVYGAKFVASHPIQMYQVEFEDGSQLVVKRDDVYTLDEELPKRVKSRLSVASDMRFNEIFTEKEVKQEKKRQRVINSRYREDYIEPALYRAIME
BAZ2B block: blocks human BAZ2B. Potency, µM (top dose mostly 114 µM), inactives show at the top dose activity change, negative = inhibition, most hits filed as inhibitors. Q9UIF8. AlphaScreen BAZ2B-H3K14Ac peptide displacement. AID 504333. 360,000 compounds, 4.4% hits; note: potency is the fitted concentration of half-maximal effect; % is set by controls: 0 for no effect and ±100 for the full control effect; nearly all actives have a fitted effect of over 60% in size
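Inhibition is scored as reduced AlphaScreen emission. The BAZ2B/b-H3(5-23)K14Ac complex (50 nM each) in PBS pH 7.4, 0.01% Tween-20 meets compound (up to 110 uM) for 30 min at RT before bead addition.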
G9a inh: blocks human histone lysine methyltransferase G9a | Q96KQ7 | G9a H3K9 monomethylation, AlphaScreen, 2 h | Potency, µM (series often up to 102 µM), for the others: at the top dose activity, negative = inhibition, most hits filed as inhibitors | 350,000 compounds, 8.8% hits | AID 504332; note: potency is the fitted concentration of half-maximal effect; % is set by controls: 0 for no effect and ±100 for the full control effect; nearly all actives have a fitted effect of over 75% in size
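AlphaScreen read-out: biotin-H3K9 peptide (500 nM) methylation by 20 nM enzyme with 20 uM SAM, 2 h at room temperature after 15 min compound preincubation; anti-monomethyl H3K9 antibody plus donor/acceptor beads, 10 min dark.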
Six1-Eya2 inh: blocks human Six1 binding to Eya2; Q15475+O00167; AlphaScreen GST-Six1/His-Eya2 binding, biochemical; stronger effect = lower value; activity change, % (test concentration not listed); 360,000 compounds, 0.56% hits; AID 651725; in the data active = activity change below about -65%; inconclusive = mostly about -30% to -63%; note: % is set by controls: 0 for no effect and ±100 for the full control effect
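AlphaScreen luminescence read after one hour at 37 °C in darkness. Pin-transferred compounds met GST-Six1 and His-Eya2 protein (5X stock 250 nM/500 nM) plus glutathione donor and Ni-chelate acceptor beads (5X, 50 ug/mL).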
* = called active by the depositor; ? = inconclusive; / = no result shown; [ ] = dose if it differs, or a comment. Unless noted, calls come from the whole dose curve; as a rule, active = well fitted inhibition curve with a large enough effect; inconclusive = small, poorly fitted or top-dose-only effect; inactive = no such curve, though single readings can be large or run the other way.

SMILES | HP1b binding inh | CtBP-E1A inh | JMJD2A Tudor inh | BAZ2B block | G9a inh | Six1-Eya2 inh
O=C(NNC(=O)c1ccccc1[N+](=O)[O-])c1ccccc1[N+](=O)[O-] | -2% | -6 | -19% | 0% | 10µM* | -9
O=C(/C=C/c1ccc([N+](=O)[O-])cc1)Nc1ncc([N+](=O)[O-])s1 | 9% | / | -31% | 35µM* | 50µM* | -1
CC1CCc2nc3ccc(S(=O)(=O)N4CCC(C(=O)O)CC4)cc3c(C(=O)O)c2C1 (centres undefined) | 38% | 4 | ? | ? | 32µM* | -8
CC(=O)N1CCc2cc(CNS(=O)(=O)c3ccccc3C(F)(F)F)ccc21 | 16%[57 µM] | / | -16% | 8% | 3%[59 µM] | /
CCc1nc2ccc(C(=O)NCCOc3ccc(OC)cc3)cn2c1N(CC)Cc1ccc(OC)c(OC)c1 | / | -22 | / | / | / | -18
CCC(C(=O)NC1CCCC1)N(C(=O)Cn1nnc(-c2ccc(C)o2)n1)C(C)(C)C (centres undefined) | 32% | 4 | -13% | 5% | 32µM* | -2
CC(C)c1ccc(NC(=O)CSc2ncccc2C(=O)Oc2cccc([N+](=O)[O-])c2)cc1 | 16%[57 µM] | 6 | -14% | 7% | 50µM* | -21
Oc1ccc(-c2csc(Nc3ccccn3)n2)cc1 | 3% | -3 | -27% | ? | 71µM* | -6
CC1(C)CC(=O)C(C(c2cc([N+](=O)[O-])ccc2Cl)C2C(=O)CC(C)(C)CC2=O)C(=O)C1 | 55% | 9 | -3% | / | / | -11
Cc1ccc(S(=O)(=O)N2CCN(C3CC4CCC3C4)CC2)cc1 (centres undefined) | 32µM* | 2 | 14µM* | 32µM* | 8.9µM* | 20
O=C(NN1C(=O)CSC1=S)c1cccnc1 | 12% | -2 | ? | ? | 50µM* | 5
CC(C)(C)n1nnnc1C(c1ccccc1)N1CCN(c2ccc(F)cc2)CC1 (centres undefined) | / | 1 | / | / | / | 1
O=[N+]([O-])c1nn(-c2ccc(Cl)cc2)n(O)c1=NCc1ccccc1Cl | 8% | -22 | -30% | ? | ? | -8
CCOc1cc(NC(=O)c2ccccn2)c(OCC)cc1NC(=O)CC(C)C | -10% | -1 | 20µM* | 7% | 11%[59 µM] | 0
CO/N=C(\C(=O)N[C@@H]1C(=O)N2C(C(=O)O)=C(COC(N)=O)CS[C@H]12)c1ccco1 | 15% | -5 | 25µM* | -6% | ? | 7
COc1ccc(CC(=O)OCC(=O)NC2CCCC(C)C2C)cc1OC (centres undefined) | 32% | -4 | -6% | / | / | 0
COC(=O)c1cc(NC(=O)c2ccccc2)c(=O)oc1C | -14% | 3 | -2% | -1% | 45µM* | -3
CCOC(=O)C1=CCC(c2cc3ccccc3[nH]2)NC1 (centres undefined) | / | 9 | / | / | / | -14
O=c1[nH]c2ccc(NCc3ccc(-c4ccccc4F)o3)cc2[nH]1 | 28% | / | -16% | -10% | -25%[59 µM] | /
COc1cccc(C(=O)N2CCN(S(C)(=O)=O)CC2)c1 | 14% | 5 | 40% | 0% | 5%[59 µM] | 9
CC(C)(C)OC(=O)NCCCCCNC(=O)c1[nH]cnc1C(=O)Nc1ccc(Cl)cc1 | 49% | -3 | -26% | -3% | 6%[0.501 µM] | -11
CC(C)(C)NC(=O)COc1ccc(CNCc2ccccn2)cc1 | 14% | -9 | 56µM* | 50µM* | / | ?
COc1cc(CNCc2cccc3ccccc23)cc(OC)c1 | 11% | / | 25µM* | 50µM* | 50µM* | -27
COc1ccc(-n2c(SCC(=O)NCCC(C)C)nc3ccsc3c2=O)cc1 | 24% | -3 | -7% | -6% | 25µM* | -2
O=C(NNC(=O)c1ccc(F)cc1F)c1ccc(-n2cnnn2)cc1 | 39% | -17 | -10% | -10% | 3% | -3
O=C(c1cccs1)N(Cc1cccc(Cl)c1)C1CCS(=O)(=O)C1 (centres undefined) | 31% | 4 | -7% | / | 2%[59 µM] | 0
Cc1ccc(C)c(S(=O)(=O)N2CCN(C(=O)CSC(=S)N3CCCC3)CC2)c1 | 30% | 7 | -12% | 4% | 50µM* | -7
COc1ccc(N2CCN(C(c3ccc4ncccc4c3)c3nnnn3C(C)(C)C)CC2)cc1 (centres undefined) | -12% | -12 | ? | 35µM* | ? | -15
O=C(CSc1nnc(N2CCCC2)n1-c1ccccc1Cl)N1CCN(c2ccccn2)CC1 | 21% | 2 | -4% | 7% | 3%[12.7 µM] | -7
